# From PubChem BioAssay (EPA / NIEHS)
# Inconclusive results are not listed. The source holds several records for some structures; these can differ, active in one and inactive in another. The source made the active and inactive calls. The calls were made as follows: active = hit-call score of the fitted dose curve at least 0.9, where 1 is the maximum; inconclusive = response in the unintended direction; inactive = score below 0.9.
# Biological target: human RAR-related Orphan Receptor beta (RORb), RORB (gene 6096) (UniProt Q92753)
# Test: ATG_RORb_TRANS: Attagene TRANS-FACTORIAL HepG2 Assay for human RAR-related Orphan Receptor beta (RORb) (AID 2283010);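 as to AC50: potency for increased reporter mRNA meaning activation of RORb-Gal4 chimera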
# Description: ATG_TRANS is a cell-based, multiplexed-readout assay that uses HepG2, a human liver cell line, with measurements taken at 24 hours after chemical dosing in a 24-well plate.ATG_RORb_TRANS is one of 30 assay component(s) measured or calculated from the ATG_TRANS assay. It is designed to make measurements of mRNA induction, a form of inducible reporter, as detected with fluorescence intensity signals by Reverse transcription polymerase chain reaction (RT-PCR) and Capillary electrophoresis technology.Data from the assay component ATG_RORb_TRANS was analyzed into 1 assay endpoint. This assay endpoint, ATG_RORb_TRANS, was analyzed in the positive analysis fitting direction relative to DMSO as the negative control and baseline of activity. Using a type of inducible reporter, measures of mRNA for gain-of-signal activity can be used to understand the reporter gene at the transcription factor-level as they relate to the gene RORB. Furthermore, this assay endpoint can be referred to as a primary readout, because this assay has produced multiple assay endpoints where this one serves a reporter gene function. To generalize the intended target to other relatable targets, this assay endpoint is annotated to the nuclear receptor intended target family, where the subfamily is orphan.
# Human liver HepG2 cells are transiently transfected with multiple reporter transcription units (MRTUs) in 6-well plates using FuGene 6 reagent (Roche; 3 ml FuGene/1 mg DNA). The MRTU constructs are regulated by a cis-regulating element (promoter). […] A major difference between the CIS and TRANS system is that in CIS activities of endogenous TFs are measured, whereas the TRANS assay evaluates changes in activities of exogenous, chimeric NR-Gal4 proteins. […] At the end of 24 hour incubation, total RNA was isolated using TriZol reagent (Invitrogen). The isolated RNA is then reverse-transcribed using oligo(dT) primer and Mo-MLV reverse transcriptase (Invitrogen) with DNAse I (Ambion) treatment for 30 min. The one-tenth of the produced cDNA was amplified by PCR using Taq DNA polymerase (Invitrogen) and two reporter sequence-specific primers. The PCR products were fluorescently labeled by primer extension with 6-arboxyfluorescein (6-FAM) 5'-labeled reporter sequence-specific primer (2 min at 95 C, 20 s at 68 C and 10 min at 72 C) and these products were digested with 5U of HpaI (New England Biolabs) for 2h at 37 C. The fragments were purified using Qiaquick PCR columns (Qiagen), analyzed on an ABI 3130xL genetic analyzer (Applied Biosystems) with peak positions identified by using a set of X-rhodamine (ROX)-labeled MapMarker1000 molecular weight standards (BioVentures). The raw capillary electrophoresis data was processed using Attagraph software (Attagene).
# Chain of human RAR-related Orphan Receptor beta (RORb), RORB (gene 6096) (Q92753 whole entry, looked up, the tested form may be a part): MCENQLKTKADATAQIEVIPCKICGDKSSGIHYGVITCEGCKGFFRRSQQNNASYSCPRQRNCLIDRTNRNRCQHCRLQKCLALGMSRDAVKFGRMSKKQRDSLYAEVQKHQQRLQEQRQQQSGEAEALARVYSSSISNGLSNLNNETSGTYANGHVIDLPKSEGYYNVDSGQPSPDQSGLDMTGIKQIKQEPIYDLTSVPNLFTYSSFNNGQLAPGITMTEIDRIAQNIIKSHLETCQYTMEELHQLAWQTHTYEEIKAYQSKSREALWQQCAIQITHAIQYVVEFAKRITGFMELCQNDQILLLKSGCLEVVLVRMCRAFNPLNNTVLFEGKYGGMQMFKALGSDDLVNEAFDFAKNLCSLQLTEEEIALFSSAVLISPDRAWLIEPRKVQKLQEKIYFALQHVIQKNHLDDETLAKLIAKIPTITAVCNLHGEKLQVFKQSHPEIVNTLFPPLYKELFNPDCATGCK
Compound,outcome,AC50
CCCCCOC(=O)COc1cc(N2C(=O)C3=C(CCCC3)C2=O)c(F)cc1Cl,inactive,
OB(O)O,inactive,
CCOC(=O)C(C)Oc1ccc(Oc2cnc3cc(Cl)ccc3n2)cc1 (stereo not given),inactive,
CC1(C)C(C=C(Cl)Cl)C1C(=O)OCc1cccc(Oc2ccccc2)c1 (stereo not given),inactive,
O=C(Nc1ccc([N+](=O)[O-])cc1Cl)c1cc(Cl)ccc1O,inactive,
CCNc1nc(N)nc(Cl)n1,inactive,
CCCOC(=O)c1ccc(C(=O)OCCC)nc1,inactive,
CC(C)CCCCCCc1ccc(O)cc1,inactive,
C[C@]12CC[C@@H]3c4ccc(O)cc4C[C@@H](CCCCCCCCCS(=O)CCCC(F)(F)C(F)(F)F)[C@H]3[C@@H]1CC[C@@H]2O (stereo not given in full),inactive,
S=C(S)NCCNC(=S)S.[Mn+2].[S-]C([S-])=NCCN=C([S-])[S-].[Zn+2],inactive,
Oc1ccc(C(c2ccc(O)cc2)C(Cl)(Cl)Cl)cc1,inactive,
Cc1nn(C)c(Oc2ccccc2)c1C=NOCc1ccc(C(=O)OC(C)(C)C)cc1,inactive,
O=C(c1ccc(O)cc1O)c1ccc(O)cc1O,inactive,
COC(=O)c1ccc(CNS(C)(=O)=O)cc1S(=O)(=O)NC(=O)Nc1nc(OC)cc(OC)n1,inactive,
N#CSCSc1nc2ccccc2s1,inactive,12.3 µM (active)
CN(C)C(=O)Nc1ccc(Cl)c(Cl)c1,inactive,
C#CCOC(=O)[C@@H](C)Oc1ccc(Oc2ncc(Cl)cc2F)cc1,inactive,
S=C([S-])NCCNC(=S)[S-].[Mn+2],inactive,
CCOC(=O)[C@H](C)Oc1ccc(Oc2nc3ccc(Cl)cc3o2)cc1,inactive,
COCCO,inactive,
CC(C)(c1ccc(O)cc1)c1ccc(O)cc1,inactive,
CCCN(CCC)C(=O)SCC,inactive,
COC(=O)c1c(Cl)nn(C)c1S(=O)(=O)NC(=O)Nc1nc(OC)cc(OC)n1,inactive,
CCCCCCC(C)OC(=O)COc1nc(F)c(Cl)c(N)c1Cl (stereo not given),inactive,
CCCCOC(=O)[C@@H](C)Oc1ccc(Oc2ccc(C(F)(F)F)cn2)cc1,inactive,
CCCCOC(=O)C(C)Oc1ccc(Oc2ccc(C(F)(F)F)cn2)cc1 (stereo not given),inactive,
O=C(O)c1ccccc1,inactive,
CCC(O)=C1C(=O)CC(C(=O)O)CC1=O (stereo not given),inactive,
